# Values of other authors, collected in PubChem BioAssay AID977611.
# Out of some 3,900 compounds screened, about 3,900 (100%) were called active. The limit is not given here; nearly all actives have Kd up to about 4200 µM. The set was probably picked from earlier hits. Some of the results follow. Bridge positions count the residues as written; N and C are the ends. Where a SMILES comes first, the peptide text is derived from it. Square brackets hold non-standard residues; d marks the D form. Bridges are numbered along the chain shown (N, C = ends). Peptide text beside a SMILES is read from it. Orn(CH(NH2)2) = NC(N)NCCC[C@H](N)C(=O)O
# Test: PubChem AID 977611
# Conditions: PDB protein-ligand complexes, literature Kd
compound,measurement,setting,value
O=C1N=C(N=Nc2c(O)[nH]c3ccc(S(O)(O)O)cc23)S/C1=C\c1ccco1,Kd,"protein: NUCLEOCAPSID PROTEIN P7, PDB entry 2m3z",0.27 µM (active)
Oc1ccc2c3c1O[C@H]1c4[nH]c5ccccc5c4C[C@@]4(O)[C@@H](C2)N(CC2CC2)CC[C@]314,Kd,"protein: Soluble cytochrome b562, Delta-type opioid receptor chimeric protein, PDB entry 4n6h",0.00052 µM (active)
H-SPSGVFTFG-OH,Kd,"protein: Capsid protein p24, PDB entry 4u0c",49 µM (active)
same,Kd,"protein: Gag polyprotein, PDB entry 4u0d",49 µM (active)
H-SSKPDIVG-OH,Kd,"protein: NprR, PDB entry 4gpk",0.03 µM (active)
CC(C)[C@H](NC(=O)[C@H](CO[P+](O)(O)O)NC(=O)[C@H](Cc1cnc[nH]1)NC(=O)[C@@H](N)Cc1ccc(O)cc1)C(=O)N[C@H](C(=O)N[C@@H](CCCNC(N)N)C(=O)N[C@@H](Cc1ccc(O)cc1)C(=O)N[C@@H](C)C(=O)O)C(C)C,Kd,"protein: MOB kinase activator 1A, PDB entry 4jiz",2.4 µM (active)
H-KHWVYY-OH,Kd,PDB entry 1abt,1.4 µM (active)
OC[C@H]1O[C@@H](S[C@@H]2O[C@H](CO)[C@H](O)[C@H](O)[C@H]2O)[C@H](O)[C@@H](O)[C@H]1O,Kd,"protein: Galectin-3, PDB entry 4jc1",50 µM (active)
OC[C@H]1O[C@@H](S[C@@H]2O[C@H](CO)[C@H](O)[C@H](O)[C@@H]2O)[C@@H](O)[C@@H](O)[C@H]1O,Kd,"protein: Galectin-3, PDB entry 4jck",4300 µM (active)
O=c1cccc2n1C[C@@H]1CNC[C@H]2C1,Kd,"protein: Aplysia californica acetylcholine-binding protein (AChBP), PDB entry 4AFO",1.64 µM (active)
same,Kd,"protein: Aplysia californica acetylcholine-binding protein (AChBP), PDB entry 4bqt",1.64 µM (active)
Cc1ccc(N2C(=O)C(=O)/C(=C(/O)c3ccccc3)[C@@H]2c2cc(Br)cs2)cc1C(=O)O,Kd,"protein: Polymerase cofactor Ebola virus VP35, PDB entry 4ibd",215 µM (active)
O=C1C(=O)N(c2ccc(Cl)c(C(=O)O)c2)[C@@H](c2cc(Br)cs2)/C1=C(\O)c1ccccc1,Kd,"protein: Polymerase cofactor Ebola virus VP35, PDB entry 4ibe",70.6 µM (active)
O=C(O)[C@H]1C2CCC(CC2)[C@@H]1Nc1nc(-c2c[nH]c3ncc(F)cc23)ncc1F,Kd,"protein: Influenza polymerase basic protein 2 (PB2), PDB entry 4p1u",0.003 µM (active)
Cc1cccc(/C(O)=C2\C(=O)C(=O)N(c3ccc(CC(=O)O)cc3)[C@H]2c2cc(Cl)c3c(c2)OCO3)c1,Kd,"protein: Polymerase cofactor Ebola virus VP35, PDB entry 4ibg",108 µM (active)
O=C(O)Cc1ccc(N2C(=O)C(=O)/C(=C(/O)c3ccccc3Cl)[C@@H]2c2ccccc2Cl)cc1,Kd,"protein: Polymerase cofactor Ebola virus VP35, PDB entry 4ibc",1050 µM (active)
O=C(O)c1cccc(N2C(=O)C(O)=C(C(=O)c3ccc(Cl)s3)[C@@H]2c2cc(Cl)c3c(c2)OCO3)c1,Kd,"protein: Polymerase cofactor Ebola virus VP35, PDB entry 4ibk",50.4 µM (active)
O=C1C(=O)N(c2cccc(C(=O)O)c2)[C@@H](c2cc(Cl)c3c(c2)OCO3)/C1=C(\O)c1cccc(C(F)(F)F)c1,Kd,"protein: Polymerase cofactor Ebola virus VP35, PDB entry 4ibi",73 µM (active)
O=C1C(=O)N(c2cccc(C(=O)O)c2)[C@@H](c2cccc(C(F)(F)F)c2)/C1=C(\O)c1cccc(C(F)(F)F)c1,Kd,"protein: Polymerase cofactor Ebola virus VP35, PDB entry 4ibj",47 µM (active)
CCN1c2cc(N)ccc2-c2ccc(N)cc2[C@H]1c1ccccc1,Kd,"protein: Putative regulatory protein, PDB entry 3vvy",14.6 µM (active)
CO[C@@H]1O[C@@H](C)[C@@H](O)[C@@H](O)[C@@H]1O,Kd,"protein: Ralstonia solanacearum fucose-binding lectin protein, PDB entry 4csd",1.23 µM (active)
Nc1c(O)n(Cc2ccccc2)c(=O)[nH]c1=O,Kd,"protein: Glucose-1-phosphate thymidylyltransferase (RmlA), PDB entry 3zll",0.395 µM (active)
same,Kd,"protein: Glucose-1-phosphate thymidylyltransferase (RmlA), PDB entry 4AS6",0.395 µM (active)
C[C@@H](O)[C@H](NC(=O)[C@@H]1CCCN1C(=O)[C@H](CO[P+](O)(O)O)NC(=O)[C@@H](N)Cc1ccc(O)cc1)C(=O)N[C@@H](CO)C(=O)N1CCC[C@H]1C(=O)O,Kd,"protein: CTD INTERACTING DOMAIN of RNA processing factor SCAF8, PDB entry 3d9n",90 µM (active)
C[C@@H](O)[C@H](NC(=O)[C@@H]1CCCN1C(=O)[C@H](CO)NC(=O)[C@@H](N)Cc1ccc(O)cc1)C(=O)N[C@@H](CO[P+](O)(O)O)C(=O)N1CCC[C@H]1C(=O)N[C@@H](CO)C(=O)O,Kd,"protein: CTD INTERACTING DOMAIN of RNA processing factor SCAF8, PDB entry 3d9m",330 µM (active)
C[C@H](Nc1nc(-c2c[nH]c3ncc(Cl)cc23)ncc1F)C(=O)N(C)C,Kd,"protein: Influenza polymerase basic protein 2 (PB2), PDB entry 4ncm",0.1 µM (active)
CC(C)[C@H](NC(=O)[C@H](Cc1c[nH]c2ccccc12)NC(=O)[C@H](Cc1c[nH]cn1)NC(=O)[C@H](CCCCN)NC(=O)[C@H](Cc1c[nH]c2ccccc12)NC(=O)CNC(=O)[C@H](CCCNC(N)N)NC(=O)[C@@H](N)Cc1ccc(O)cc1)C(=O)N[C@@H](Cc1ccc(O)cc1)C(=O)N[C@@H](Cc1ccc(O)cc1)C(=O)N[C@H](C(=O)N[C@H]1CSSC[C@@H](C(=O)N2CCC[C@H]2C(=O)N[C@@H](CC(=O)O)C(=O)N[C@H](C(=O)N2CCC[C@H]2C(=O)N[C@@H](Cc2ccc(O)cc2)C(=O)O)[C@H](C)O)NC1=O)[C@@H](C)O,Kd,PDB entry 1idg,0.065 µM (active)
CC(C)[C@H](NC(=O)[C@H](Cc1c[nH]c2ccccc12)NC(=O)[C@H](Cc1c[nH]cn1)NC(=O)[C@H](CCCCN)NC(=O)[C@H](Cc1c[nH]c2ccccc12)NC(=O)CNC(=O)[C@H](CCCNC(N)N)NC(=O)[C@@H](N)Cc1ccc(O)cc1)C(=O)N[C@@H](Cc1ccc(O)cc1)C(=O)N[C@@H](Cc1ccc(O)cc1)C(=O)N[C@H](C(=O)N[C@H]1CSSC[C@@H](C(=O)N2CCC[C@H]2C(=O)N[C@@H](CC(=O)O)C(=O)N[C@H](C(=O)N2CCC[C@H]2C(=O)N[C@@H](Cc2ccc(O)cc2)C(=O)O)[C@@H](C)O)NC1=O)[C@@H](C)O (H-Y[Orn(CH(NH2)2)]GWKHWVYYTCCPDTPY-OH; disulfide 12-13),Kd,"protein: Cbtx, PDB entry 1lxh",0.065 µM (active)
C[C@H](CC(=O)O)c1n[nH]c2nc(N)[nH]c(=O)c2c1=O,Kd,"protein: Dihydropteroate Synthase, PDB entry 4d8z",0.51 µM (active)
Nc1nc2[nH]nc(CCC(=O)O)c(=O)c2c(=O)[nH]1,Kd,"protein: Dihydropteroate Synthase, PDB entry 4db7",0.273 µM (active)
C[C@@H](C(=O)O)c1n[nH]c2nc(N)[nH]c(=O)c2c1=O,Kd,"protein: Dihydropteroate Synthase, PDB entry 4daf",0.076 µM (active)
COc1ccccc1[C@@H](Br)[C@H](NC(=O)c1ccc([N+](=O)[O-])cc1)C(=O)N1CCCCC1,Kd,"protein: Capsid protein, PDB entry 4g93",300 µM (active)
Nc1ncnc2c1ncn2[C@@H]1O[C@H](COP(O)O)[C@@H](O)[C@H]1O,Kd,PDB entry 4qsk,8 µM (active)
C[C@@H](Oc1ccc(Oc2ncc(C(F)(F)F)cc2Cl)cc1)C(=O)O,Kd,"protein: carboxyltransferase subunit of ACC (AccD6), PDB entry 4g2r",35.8 µM (active)
OC(Cc1cccc(-c2cccc3c2oc2ccccc23)c1)([P+](O)(O)O)[P+](O)(O)O,Kd,"protein: Diterpene synthase Rv3378c, PDB entry 3wqm",0.56 µM (active)
CN1CCN(c2cccc(CN)c2)CC1,Kd,"protein: CATIONIC TRYPSIN, PDB entry 4abg",271 µM (active)
"CC(C)C[C@@H]1NC(=O)[C@H](C)NC(=O)[C@@H]2CSSC[C@H](NC(=O)CN)C(=O)N[C@@H](CSSC[C@@H](C(=O)O)NC(=O)[C@H](Cc3ccc(O)cc3)NC(=O)[C@H](CCCCN)NC(=O)[C@@H]3CCCN3C(=O)[C@H](CC(N)=O)NC(=O)[C@H](CC(N)=O)NC1=O)C(=O)N[C@@H](CO)C(=O)N[C@@H](CC(C)C)C(=O)N1CCC[C@H]1C(=O)N1CCC[C@H]1C(=O)N2 (H-GCCSLPPCALNNPKYC-OH; disulfide 2-8, 3-16)",Kd,"protein: nicotinic acetylcholine receptor homolog AChBP(?7-nAChR), PDB entry 2br8",0.0326 µM (active)
